Experimental data: PubChem BioAssay (NCI)
About 79,000 compounds went through this panel and 15% of them were active in at least one assay; those are over-represented in the sample as a whole. Active and inactive are the calls of the source. No stated cut-off is given here; in the data, active means growth inhibition above about 70%; inactive means the rest.

Columns and labels:
[1] = NCI Yeast Anticancer Drug Screen. Data for the rad52 strain (AID 147);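 further: 0% = growth of vehicle-treated control cultures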; conditions: S. cerevisiae rad52 mutant growth inhibition, active compounds read high
In short: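 Vehicle-treated cultures served as the reference for growth inhibition of compound-exposed yeast bearing a DNA repair mutation.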

[2] = NCI Yeast Anticancer Drug Screen. Data for the wt1 strain (AID 149);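 further: 0% = growth of vehicle-treated wt1 cultures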; conditions: S. cerevisiae wt1 strain (SPY 50644) growth inhibition, active compounds read high
In short: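 Using yeast strain wt1, compound-induced growth inhibition was determined against vehicle-treated cultures.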

[3] = NCI Yeast Anticancer Drug Screen. Data for the rad50EPP+ strain (AID 151);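 further: 0% = growth of vehicle-treated control cultures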; conditions: S. cerevisiae rad50 mutant strain, active compounds read high
In short: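 In this screen, rad50EPP+ yeast were exposed to compounds. Growth inhibition was scored against vehicle-treated controls.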

[4] = NCI Yeast Anticancer Drug Screen. Data for the mgt1 strain (AID 153); conditions: S. cerevisiae mgt1 mutant growth inhibition, active compounds read high
In short: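 mgt1 strain exposed; growth vs vehicle control recorded as inhibition.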

[5] = NCI Yeast Anticancer Drug Screen. Data for the rad50 strain (AID 155);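 further: 0% = growth of vehicle-only cultures of the same strain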; conditions: S. cerevisiae rad50 strain growth inhibition, active compounds read high
In short: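 Relative growth inhibition (compound vs vehicle) was measured in yeast with a defined repair-gene alteration.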

[6] = NCI Yeast Anticancer Drug Screen. Data for the mec2-1 strain (AID 157); conditions: S. cerevisiae mec2-1 strain, active compounds read high
In short: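 Vehicle-treated cultures served as reference for growth inhibition of compound-exposed mec2-1 yeast.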

[7] = NCI Yeast Anticancer Drug Screen. Data for the rad14 strain (AID 159);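 further: 0% = growth of vehicle-treated control cultures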; conditions: S. cerevisiae rad14 strain growth inhibition, active compounds read high
In short: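 Screen for anticancer potential: a yeast strain altered in DNA damage repair is grown with compound, and reduced growth is quantified against vehicle controls.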

[8] = NCI Yeast Anticancer Drug Screen. Data for the sgs1 mgt1 strain (AID 161);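 further: 0% = growth of cultures given vehicle only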; conditions: S. cerevisiae sgs1 mgt1 strain, active compounds read high
In short: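 Inhibition of yeast growth, normalised to vehicle-treated controls, is reported for a strain bearing genetic alterations in DNA damage repair.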

[9] = NCI Yeast Anticancer Drug Screen. Data for the CLN2oe strain (AID 163);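 further: 0% = growth of vehicle-only control cultures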; conditions: S. cerevisiae CLN2oe strain, active compounds read high
In short: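 Inhibition relative to vehicle-treated yeast is reported. Cells: strain with genetic alteration in cell-cycle control, grown with compound.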

[10] = NCI Yeast Anticancer Drug Screen. Data for the cln2 rad14 strain (AID 165);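 further: 0% = growth equal to vehicle treated cultures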; conditions: S. cerevisiae cln2 rad14 strain, active compounds read high
In short: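 Each compound was tested on cln2 rad14 yeast. Inhibition of growth was calculated against vehicle-exposed controls.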

[11] = NCI Yeast Anticancer Drug Screen. Data for the bub3 strain (AID 167); conditions: S. cerevisiae bub3 mutant strain, active compounds read high
In short: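 Screening used yeast with an engineered genetic alteration affecting cell cycle control. Compound-exposed cultures were compared with vehicle cultures, and reduced growth was taken as inhibition.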

[12] = NCI Yeast Anticancer Drug Screen. Data for the wt2 strain (AID 169);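 further: 0% = growth of vehicle-treated yeast cultures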; conditions: S. cerevisiae wt2 strain growth inhibition, active compounds read high
In short: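 Inhibition of yeast growth was determined after compound treatment, normalised to controls receiving only vehicle.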

[13] = NCI Yeast Anticancer Drug Screen. Data for the mlh1 strain (AID 171);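 further: 0% = growth of vehicle-treated control cultures of the same strain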; conditions: S. cerevisiae mlh1 strain growth inhibition, active compounds read high
In short: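 Vehicle-normalised growth inhibition of a repair- or checkpoint-altered yeast strain following compound treatment.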

[14] = NCI Yeast Anticancer Drug Screen. Data for the sgs1 strain (AID 173);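 further: 0% = growth of vehicle-only control cultures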; conditions: S. cerevisiae sgs1 mutant, active compounds read high
In short: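 Screen format: yeast with repair or checkpoint alterations, compound exposure, growth read relative to vehicle.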

[15] = NCI Yeast Anticancer Drug Screen. Data for the mlh1 rad18 strain (AID 175); conditions: S. cerevisiae mlh1 rad18 strain growth inhibition, active compounds read high
In short: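 Vehicle-treated cultures served as the reference for growth inhibition in a yeast strain carrying DNA damage repair alterations exposed to each compound.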

[16] = NCI Yeast Anticancer Drug Screen. Data for the rad18 strain (AID 177); conditions: S. cerevisiae rad18 mutant growth inhibition, active compounds read high
In short: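 Test articles were incubated with altered yeast defective in DNA damage repair. Results are given as inhibition of growth versus vehicle.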

[17] = at 5.0 µM (retest, dose inferred, filed as 0.5)
[18] = at 50.0 µM (retest, dose inferred, filed as 5.0)

Measured: growth inhibition

CCCCOC(=O)CSSCC(=O)OCCCC
active: [1]; at 33.0 µM 83% | [1]; at 100.0 µM 97% | [2]; at 33.0 µM 81% | [2]; at 100.0 µM 97% | [3]; at 33.0 µM 89% | [3]; at 100.0 µM 97% | [4]; at 33.0 µM 83% | [4]; at 100.0 µM 99% | [5]; at 33.0 µM 76% | [5]; [18] 99% | [5]; at 50.0 µM 91% | [5]; at 100.0 µM 97% | [6]; at 33.0 µM 80% | [6]; [18] 99% | [6]; at 50.0 µM 91.9% | [6]; at 100.0 µM 98% | [7]; at 33.0 µM 71% | [7]; at 100.0 µM 97% | [8]; [18] 99% | [9]; at 100.0 µM 98% | [10]; [18] 99% | [11]; at 33.0 µM 88% | [11]; [18] 98% | [11]; at 100.0 µM 99% | [12]; at 33.0 µM 70% | [12]; at 100.0 µM 98% | [13]; at 33.0 µM 74% | [13]; at 100.0 µM 98% | [14]; at 33.0 µM 70% | [14]; at 100.0 µM 96% | [15]; [18] 99% | [15]; at 50.0 µM 90.2% | [16]; at 33.0 µM 84% | [16]; at 100.0 µM 98%
inactive: [1]; at 1.2 µM -20% | [1]; at 3.7 µM -9% | [1]; at 11.0 µM 28% | [2]; at 1.2 µM -7% | [2]; at 3.7 µM -2% | [2]; at 11.0 µM 13% | [3]; at 1.2 µM -17% | [3]; at 3.7 µM -5% | [3]; at 11.0 µM 45% | [4]; at 1.2 µM 16% | [4]; at 3.7 µM 10% | [4]; at 11.0 µM 45% | [5]; at 1.2 µM -11% | [5]; at 3.7 µM 2% | [5]; [17] 44% | [5]; at 11.0 µM 17% | [6]; at 1.2 µM -38% | [6]; at 3.7 µM -10% | [6]; [17] 48% | [6]; at 11.0 µM 7% | [7]; at 1.2 µM -11% | [7]; at 3.7 µM -13% | [7]; at 11.0 µM -3% | [8]; [17] 9% | [9]; at 1.2 µM 8% | [9]; at 3.7 µM 4% | [9]; at 11.0 µM 8% | [9]; at 33.0 µM 61% | [10]; [17] 32% | [11]; at 1.2 µM 14% | [11]; at 3.7 µM 14% | [11]; [17] 56% | [11]; at 11.0 µM 53% | [12]; at 1.2 µM -15% | [12]; at 3.7 µM -1% | [12]; at 11.0 µM 8% | [13]; at 1.2 µM -26% | [13]; at 3.7 µM 7% | [13]; at 11.0 µM 37% | [14]; at 1.2 µM -30% | [14]; at 3.7 µM -8% | [14]; at 11.0 µM 18% | [15]; [17] 40% | [16]; at 1.2 µM -2% | [16]; at 3.7 µM 15% | [16]; at 11.0 µM 40%
